Reference: PubChem BioAssay (Tox21)
Results filed as inconclusive are left out. Activity calls are given as the source filed them. Unless noted, calls come from the whole dose curve; as a rule, active = well fitted curve in the direction sought with a large enough effect in the repeat runs; inconclusive = weak or mixed curves; inactive = no such curve, though single readings can be large; an effect the other way counts as inactive or inconclusive.

How the values were obtained:
[1] = qHTS assay to identify small molecule agonists of the vitamin D receptor (VDR) signaling pathway - cell viability counter screen (AID 743224); note: series mostly up to about 63 µM; nearly all actives have a fitted effect of over 50% in size
Outline: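 In parallel with the bla FRET readout, cytotoxicity toward VDR-bla cells after 16 h compound exposure was assessed by CellTiter-Glo, with luminescence recorded after a 30 min room-temperature incubation.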

[2] = qHTS assay to identify small molecule antagonists of the vitamin D receptor (VDR) signaling pathway - cell viability counter screen (AID 743225); note: nearly all actives have a fitted effect of over 50% in size
Outline: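 Cytotoxicity toward the VDR-bla HEK 293T line was scored by ATP-based CellTiter-Glo luminescence, read in the wells already used for the beta-lactamase readout after 16 h compound treatment under 3 nM 1-alpha,25-dihydroxyvitamin D3 stimulation.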

[3] = qHTS assay to identify small molecule agonists of the NFkB signaling pathway (AID 1159509; active = well fitted curve in the direction sought with a large enough effect in the signal ratio in the repeat runs, not every such curve was filed as active; the % refers to the signal ratio; note: series mostly up to about 61 µM)
Outline: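 Beta-lactamase reporter assay run in quantitative high-throughput format on an NF-kB-responsive ME-180 line, with 5 hr compound treatment and a FRET-based blue/green fluorescence readout.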

[4] = qHTS assay to identify small molecule agonists of the NFkB signaling pathway - cell viability counter screen (AID 1159515; calls by dose curve; note: series mostly up to about 61 µM; nearly all actives have a fitted effect of over 55% in size)
Outline: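 Plate 2,000 NFkB-bla ME-180 cells/well; incubate overnight. Add compounds, 5 hr at 37 C. Add FRET substrate, 1.5 hr RT. Add CellTiter-Glo, 30 min RT; read luminescence.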

[5] = qHTS assay to identify small molecule agonists of the endoplasmic reticulum stress response signaling pathway (AID 1159516; active = well fitted activation curve with a large enough effect in the signal ratio in the repeat runs, not every such curve was filed as active; the % refers to the signal ratio)
Outline: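 Beta-lactamase expression from the ER stress response element in HeLa reporter cells is quantified with the LiveBLAzer B/G FRET substrate, read at 405 nm excitation after 2 hr at room temperature, following 5 hr compound treatment at 37 C.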

[6] = qHTS assay to identify small molecule agonists of the endoplasmic reticulum stress response signaling pathway - cell viability counter screen (AID 1159517; calls by dose curve; note: series mostly up to about 61 µM; nearly all actives have a fitted effect of over 50% in size)
Outline: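 Steps: seed 1,500 ESRE-bla HeLa cells per well; incubate overnight at 37 C, 5% CO2; add compounds in DMSO for 5 hr; run FRET substrate 2 hr RT; add CellTiter-Glo, wait 30 min, read luminescence.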

[7] = qHTS assay to identify small molecule antagonists of the retinoid-related orphan receptor gamma (ROR-gamma) signaling pathway - cell viability counter screen (AID 1159520); note: nearly all actives have a fitted effect of over 50% in size
Outline: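 Tet-on ROR gamma CHO cells were given compounds for 2 hr, then doxycycline hyclate at 1 uM final, and incubated 16 hr at 37 C. Viability was measured as ATP content by CellTiter-Glo luminescence.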

[8] = biological target: Nuclear receptor ROR-gamma (Homo sapiens) (UniProt P51449); experiment: qHTS assay to identify small molecule antagonists of the retinoid-related orphan receptor gamma (ROR-gamma) signaling pathway (AID 1159521)
Outline: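 Readout: ONE-Glo luciferase luminescence, 30 min at room temperature. System: Tet-on RORγ CHO, RORE-LUC. Sequence: compound 2 h, doxycycline 1 uM final, 16 h at 37 C.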

[9] = qHTS assay to identify small molecule agonists of the AP-1 signaling pathway - cell viability counter screen (AID 1159525; calls by dose curve; note: nearly all actives have a fitted effect of over 55% in size)
Outline: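 Same-well cytotoxicity counter screen of the Tox21 10K library in ME-180 cells. The readout is ATP-dependent luminescence after 5 h compound treatment. Data are normalised to DMSO and tetra n-octyl ammonium bromide controls.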

[10] = qHTS assay to identify small molecule agonists of the AP-1 signaling pathway (AID 1159526; calls by dose curve)
[11] = qHTS assay to identify small molecule agonists of the RXR signaling pathway - cell viability counter screen (AID 1159529)
Outline: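 Tox21 10K compounds were tested for cytotoxicity against GeneBLAzer RXR-alpha HEK 293T cells grown in 2% charcoal-stripped FBS. Exposure lasted 16 hr at 37 C, 5% CO2; viability read by CellTiter-Glo luminescence.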

[12] = qHTS assay to identify small molecule antagonists of the retinoid acid receptor (RAR) signaling pathway - cell viability counter screen (AID 1159551); note: nearly all actives have a fitted effect of over 35% in size
Outline: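 Viability of C3RL4 cells is quantified from ATP by luminescence after 6 h treatment at 37 C with compounds and 1 uM retinol.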

[13] = qHTS assay to identify small molecule antagonists of the retinoic acid receptor (RAR) signaling pathway (AID 1159552; note: nearly all actives have a fitted effect of over 50% in size)
Outline: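 Overnight-plated C3RL4 reporter cells get compound, then retinol to 1 uM final; plates sit 6 hr at 37 C, 5% CO2. A luciferase reagent is added and light output recorded after 30 min at room temperature.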

[14] = qHTS assay to identify small molecule agonists of the retinoic acid receptor (RAR) signaling pathway (AID 1159553)
Outline: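 Compounds dissolved in DMSO were pinned onto C3RL4 cells seeded the previous day, and plates were held 6 hr at 37 C. RARE-driven luciferase output was then read by luminescence.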

[15] = biological target: Retinoic acid receptor RXR-alpha (Homo sapiens) (UniProt P19793); experiment: qHTS assay to identify small molecule agonists of the RXR signaling pathway (AID 1159527; calls by dose curve; note: nearly all actives have a fitted effect of over 35% in size)
Outline: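 Reporter activation is measured as beta-lactamase activity via FRET substrate cleavage (emission 460/530 nm) in HEK 293T cells expressing an RXR-alpha-driven bla construct, following 16 hr compound exposure at 37 C.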

Measured: Potency

Sequence of Retinoic acid receptor RXR-alpha (Homo sapiens) (P19793 whole entry, looked up): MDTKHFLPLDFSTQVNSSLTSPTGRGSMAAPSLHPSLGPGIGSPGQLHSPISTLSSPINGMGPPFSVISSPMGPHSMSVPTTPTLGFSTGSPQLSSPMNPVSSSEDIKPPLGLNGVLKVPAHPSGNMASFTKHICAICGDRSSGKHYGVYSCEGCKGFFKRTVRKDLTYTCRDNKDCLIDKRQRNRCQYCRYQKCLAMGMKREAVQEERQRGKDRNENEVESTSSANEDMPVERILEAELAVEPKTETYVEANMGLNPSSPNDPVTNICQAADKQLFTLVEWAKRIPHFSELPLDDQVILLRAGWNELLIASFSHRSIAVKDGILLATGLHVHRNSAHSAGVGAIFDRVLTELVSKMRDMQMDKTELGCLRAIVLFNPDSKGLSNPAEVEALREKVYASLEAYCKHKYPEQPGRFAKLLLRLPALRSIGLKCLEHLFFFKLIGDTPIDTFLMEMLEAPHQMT

CCN(CC)C(=O)[C@@H]1C=C2c3cccc4[nH]cc(c34)C[C@H]2N(C)C1
inactive: [1] | [2] | [3] | [4] | [5] | [6] | [7] | [8] | [9] | [10] | [11] | [12] | [13] | [14]

Fc1ccc(C2(Cn3cncn3)OC2c2ccccc2Cl)cc1 (stereo not drawn)
inactive: [3] | [4] | [5] | [6] | [7] | [8] | [9] | [10] | [11] | [12] | [13] | [14]

CC(C)(C)C(=O)C(Oc1ccc(Cl)cc1)n1cncn1 (stereo not drawn)
inactive: [1] | [2] | [3] | [4] | [5] | [6] | [7] | [8] | [9] | [10] | [11] | [12] | [13] | [14]

O=[N+]([O-])c1cccc2cccnc12
inactive: [1] | [2] | [3] | [4] | [5] | [6] | [7] | [8] | [9] | [10] | [11] | [12] | [13] | [14]

ClC(Br)Br
inactive: [1] | [2] | [3] | [4] | [5] | [6] | [7] | [8] | [9] | [10] | [11] | [12] | [13] | [14]

N#Cc1ccncc1
inactive: [1] | [3] | [4] | [5] | [6] | [7] | [8] | [9] | [10] | [11] | [12] | [13] | [14]

O=C(N[C@H]1CN2CCC1CC2)c1cc2ccoc2cn1
inactive: [1] | [2] | [3] | [4] | [5] | [6] | [7] | [8] | [9] | [10] | [11] | [12] | [13] | [14]

ClCCOCOCCCl
inactive: [1] | [2] | [3] | [4] | [5] | [6] | [7] | [8] | [9] | [10] | [15] | [12] | [13] | [14]

CCCSC(=O)Cl
inactive: [1] | [2] | [3] | [4] | [5] | [6] | [7] | [8] | [9] | [10] | [11] | [12] | [13] | [14]

CCOc1nc(C(Cl)(Cl)Cl)ns1
inactive: [1] | [2] | [3] | [4] | [5] | [6] | [7] | [8] | [9] | [10] | [11] | [12] | [13] | [14]

CCOP(=S)(OCC)SCSc1ccc(Cl)cc1
inactive: [1] | [2] | [3] | [4] | [5] | [6] | [7] | [8] | [9] | [10] | [11] | [12] | [13] | [14]

CCC#N
inactive: [1] | [2] | [3] | [4] | [5] | [6] | [7] | [8] | [9] | [10] | [11] | [12] | [13] | [14]

Nc1c(Br)cc([N+](=O)[O-])cc1[N+](=O)[O-]
inactive: [1] | [2] | [3] | [4] | [5] | [6] | [7] | [8] | [9] | [10] | [15] | [11] | [13] | [14]

Cc1nnc2n1-c1sc(CCC(=O)N3CCOCC3)cc1C(c1ccccc1Cl)=NC2
inactive: [1] | [2] | [3] | [4] | [5] | [6] | [7] | [8] | [9] | [10] | [15] | [12] | [13] | [14]

CCOC(=O)C1(c2ccccc2)CCN(CCc2ccc(N)cc2)CC1
inactive: [1] | [2] | [3] | [4] | [5] | [6] | [7] | [8] | [9] | [10] | [15] | [12] | [13] | [14]

CCOP(=S)(OCC)Oc1nc(Cl)n(C(C)C)n1
inactive: [1] | [3] | [4] | [5] | [6] | [7] | [8] | [9] | [10] | [11] | [12] | [13] | [14]

CC(=O)CC(c1ccc(Cl)cc1)c1c(O)c2ccccc2oc1=O (stereo not drawn)
inactive: [1] | [2] | [3] | [4] | [5] | [6] | [7] | [8] | [9] | [10] | [11] | [12] | [13] | [14]

C=C(C)CN(CC)c1c([N+](=O)[O-])cc(C(F)(F)F)cc1[N+](=O)[O-]
inactive: [1] | [3] | [4] | [5] | [6] | [7] | [8] | [9] | [10] | [11] | [12] | [13] | [14]

CCC/C(=N\OCC)C1=C(O)CC(CC(C)SCC)CC1=O (stereo not drawn)
inactive: [3] | [4] | [5] | [6] | [7] | [8] | [9] | [10] | [11] | [12] | [13]
